Results from PubChem BioAssay (NCI).
“And” between values parts separate entries of the source, which are not always exact repeats. Equal entries are not always repeated. This is part of a sample that, as a whole, favours compounds with a hit. Of some 83,000 tested, about 20% had one in any assay.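 Single-dose data. Exposure time 48 hours. Values below 10 considered active.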 Unmarked numbers belong to inactive results. The source made the active and inactive calls.

Each compound was assayed on MDA-MB-468 breast (assay: NCI-60 one-dose screen, 48 h (100 = growth as untreated, 0 = no growth, -100 = all killed)). Settings: 10 µM unless noted.
Work on `Cc1ccc2nc(NC(=O)CSc3nc(-c4ccccc4)c(C#N)c4nnnn34)sc2c1` yielded a growth of 107%. `COc1ccc(-c2cc(-c3cc(OC)ccc3OC)nc(SCC(C)=O)c2C#N)cc1` gave a growth of 56.2%. `COc1ccc(Cn2cc(C(=O)N=Nc3c(O)[nH]c4c(Cl)cccc34)nn2)cc1` was tested, and the growth was 98.6%. With `CC(C)N=c1cc2n(-c3ccc(Cl)cc3)c3ccccc3nc-2cc1Nc1ccc(Cl)cc1` the growth was -45.1% (active) and -53.3% (active) and -42.4% (active). `CN(C)C(=O)c1cc2cnc(Nc3ccc(-c4csc5c(=O)cc(N6CCOCC6)oc45)cc3)nc2n1C1CCCC1` was tested, and the growth was -5.41% (active). Work on `CC1CCC(C(C)(C)[N+](C)(C)C)CC1` (stereo not given) yielded a growth of 120%. With `COc1ccc(-c2nc(-c3nc4ccc(C)cc4[nH]3)c3ccccn23)cc1` the growth was 45.4%. In the case of `CC(C)(C)CC(C)(C)c1ccc(OCCOCCSC(=N)N)cc1`, the growth is reported as -47.3% (active). Compound `COC(=O)N[C@@H](C)CNc1nccc(-c2cn(C(C)C)nc2-c2cc(Cl)cc(NS(C)(=O)=O)c2F)n1` has a growth of 99.4%. `COc1cccc(COc2ccc(/C=C3/C(=O)Nc4cc(Cl)ccc43)cc2)c1` was tested, and the growth was 85.1%. For `CCN(CC)CCOC(=O)N1c2ccccc2Sc2ccccc21`, the growth was 96.3%. `COc1ccc(C2C(C#N)=C(/N=C/c3ccc(Cl)cc3)Oc3c2sc2c(C)cccc32)cc1` (stereo not given) was tested, and the growth was 21.4%. `O=c1c2ccccc2sc2c(NCCN3CCOCC3)nc3ccccc3c12` showed a growth of 59.4%. Compound `CCOc1ccc(C(C)=O)cc1NC(=O)c1cccc(-c2nnn(CC)n2)c1` has a growth of 17.5%. Work on `CC(=O)Oc1ccccc1C(=O)/C=C/c1cccc([N+](=O)[O-])c1` yielded a growth of 61.2%. For `COc1ccc2oc(-c3ccc(Cl)cc3)c(N3CCN(C)CC3)c2c1`, the growth was -53.5% (active). `CCCC[N+]1(C)CCN=C1Cc1ccccc1` (stereo not given) gave a growth of 82.3%. For `C#CCOc1ccc2ncnc(Nc3cccc(CNC(=O)C=C)c3)c2c1`, the growth was 89.2% [8.25 µM]. Compound `NC(=Nc1ccc(N)cc1)C(N)=Nc1ccc(N)cc1` has a growth of 94.3%. Compound `CC1CC2C3CCC4=CC(=O)CCC4(C)C3CCC2(C)C1(O)C(=O)CO` (stereo not given) has a growth of 115%. Compound `COc1ccc(Cn2cc(C(=O)N=Nc3c(O)[nH]c4c(C)cccc34)nn2)cc1` has a growth of 89.2%. For `Clc1ccc(Cl)c(N=Cc2ccc3c(c2)OCO3)c1`, the growth was 113%. `Cc1ccc(NS(=O)(=O)c2ccc3c(c2)C(=O)CC(c2ccc(C(=O)C(C)C)cc2)N3)cc1C` (stereo not given) was tested, and the growth was -3.79% (active). For `Cc1ncc(C(=O)Nc2ccc(CN3CCN(C)CC3)c(C(F)(F)F)c2)cc1C#Cc1cnc(NC2CC2)c2ncccc12`, the growth was 32%. `O=C(OCC1OC(n2cc(C(F)(F)F)c(=O)[nH]c2=O)CC1OC(=O)c1ccc([N+](=O)[O-])cc1)c1ccc([N+](=O)[O-])cc1` (stereo not given) was tested, and the growth was 85.3%. With `C/C(=C(/c1ccccc1)c1ccc(OCC(O)CNCCN2CCOCC2)cc1)c1ccccc1` (stereo not given) the growth was 53.1%. With `C/C(N)=C(\C#N)C(=O)c1ccccc1` the growth was 97.7%. Compound `O=C(O)c1ccc(CNc2ccc(C(=O)CCl)cc2)cc1` has a growth of 63.8%. For `O=C(CN1CCOCC1)Nc1ccc2ncnc(Nc3ccc(Oc4cccc(C(F)(F)F)c4)c(Cl)c3)c2c1`, the growth was -7.54% (active). With `CCCCN(CC)CC(CC)Nc1cc(OC)cc2cccnc12` (stereo not given) the growth was 119%. In the case of `O=c1nc(Nc2cccc(Cl)c2)oc2cc(Cl)oc(=O)c12`, the growth is reported as 75.1%. In the case of `O=C(Nc1ccc(Cl)cc1)c1cc2c(cc1O)[nH]c1ccccc12`, the growth is reported as -17.6% (active). `CCCCCCCCOC(=O)c1ccc(O)c(OC)c1` was tested, and the growth was 99.2%. Compound `COc1ccc(Nc2nc(SC)nc(-c3cccc([N+](=O)[O-])c3)c2C#N)cc1` has a growth of 54.7%. With `COc1cc(CNC(=O)CCSc2nc3ccccc3c(=O)n2Cc2cc(OC)c(OC)c(OC)c2)cc(OC)c1OC` the growth was 1.82% (active). In the case of `CCCC[N+](CCCC)=c1ccc2nc3c(C)cc(N(CC)CC)cc3sc-2c1`, the growth is reported as -45.9% (active). In the case of `Cc1c(Cl)cccc1NCN1C(=O)c2ccccc2C1=O`, the growth is reported as 98.4%. `COC(=O)CCc1c(/C=C2\N=C(c3ccc[nH]3)C=C2OC)[nH]c(C)c1C(=O)OCc1ccccc1` was tested, and the growth was 28.5%. `COc1ccc(CCN2CCCN3C2=Nc2ccccc2S3(=O)=O)cc1` was tested, and the growth was 5.24% (active). In the case of `Cn1c(N2N=C(c3ccc(Cl)cc3)CC2c2ccccc2)nc(-c2ccccc2)c(C#N)c1=O` (stereo not given), the growth is reported as 74%.
